{"source": "paper PMC7862700", "about": "“An all-to-all approach to the identification of sequence-specific readers for epigenetic DNA modifications on cytosine”", "assay_in_all_cases": "DAPPL (digital affinity profiling via proximity ligation, sequencing); 10 mM Tris-HCl pH 7.5, 50 mM NaCl, 1 mM DTT, 4% glycerol, room temperature, 30 min; GST-TFs on glutathione beads, 16-mer random dsDNA library, 0.1% formaldehyde crosslink after washing; high values mean tight binding", "settings_in_all_cases": "protein: recombinant; tags: N-terminal GST; dsDNA, one strand shown", "key": {"[1]": {"target": "T1, FLI1 (Homo sapiens, UniProt Q01543 1-452)", "T1 sequence": "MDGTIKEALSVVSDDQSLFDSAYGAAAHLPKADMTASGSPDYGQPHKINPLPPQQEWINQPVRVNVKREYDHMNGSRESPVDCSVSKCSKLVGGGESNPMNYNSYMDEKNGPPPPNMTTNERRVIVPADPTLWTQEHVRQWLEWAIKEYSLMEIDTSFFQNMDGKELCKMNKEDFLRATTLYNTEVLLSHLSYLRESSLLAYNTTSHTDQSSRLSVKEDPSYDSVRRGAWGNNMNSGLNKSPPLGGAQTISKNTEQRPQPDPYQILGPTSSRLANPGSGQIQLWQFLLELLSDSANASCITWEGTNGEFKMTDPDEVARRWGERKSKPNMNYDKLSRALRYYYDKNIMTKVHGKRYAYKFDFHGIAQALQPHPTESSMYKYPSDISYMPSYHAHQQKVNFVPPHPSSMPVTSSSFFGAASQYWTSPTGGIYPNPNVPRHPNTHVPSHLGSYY", "method_in_brief": "(§1)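 Yeast served to express human transcription factors as GST fusions, which were then captured on glutathione beads and labelled with DNA barcodes. Pooled with a tag-only sample, they were incubated with 200 nmole of a 16-mer random double-stranded DNA library for 30 min at room temperature in Tris/NaCl/DTT/glycerol buffer, washed, crosslinked with 0.1% formaldehyde, ligated by proximity, amplified by PCR and sequenced. Dividing each hexamer's read frequency for a factor by its frequency for the tag-only sample gives the binding signal.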"}, "[2]": {"target": "T2, EHF (Homo sapiens, UniProt Q9NZC4 1-300)", "T2 sequence": "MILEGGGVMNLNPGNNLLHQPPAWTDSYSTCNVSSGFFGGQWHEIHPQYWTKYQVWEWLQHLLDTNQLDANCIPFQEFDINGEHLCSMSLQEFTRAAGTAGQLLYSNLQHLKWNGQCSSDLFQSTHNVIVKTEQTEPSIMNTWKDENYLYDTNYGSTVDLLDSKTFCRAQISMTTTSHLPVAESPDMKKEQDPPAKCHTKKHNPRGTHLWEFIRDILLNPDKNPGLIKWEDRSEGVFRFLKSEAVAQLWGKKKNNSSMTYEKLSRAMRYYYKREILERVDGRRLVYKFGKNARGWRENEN", "method_in_brief": "as §1"}, "[3]": {"target": "T3, ELK3 (Homo sapiens, UniProt P41970 1-407)", "T3 sequence": "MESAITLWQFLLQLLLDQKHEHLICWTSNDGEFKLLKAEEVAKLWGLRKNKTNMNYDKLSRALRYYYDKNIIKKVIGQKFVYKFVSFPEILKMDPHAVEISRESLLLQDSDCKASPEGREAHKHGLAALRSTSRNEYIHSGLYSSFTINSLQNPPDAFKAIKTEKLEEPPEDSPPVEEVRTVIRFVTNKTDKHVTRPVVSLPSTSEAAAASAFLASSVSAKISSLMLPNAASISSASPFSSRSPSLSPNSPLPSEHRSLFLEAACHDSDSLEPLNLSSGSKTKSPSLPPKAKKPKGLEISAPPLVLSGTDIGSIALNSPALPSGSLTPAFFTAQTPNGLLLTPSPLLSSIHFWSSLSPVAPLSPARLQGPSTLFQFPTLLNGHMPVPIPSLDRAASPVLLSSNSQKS", "method_in_brief": "as §1"}, "[4]": {"target": "T4, SPIC (Homo sapiens, UniProt Q8N5J4 1-248)", "T4 sequence": "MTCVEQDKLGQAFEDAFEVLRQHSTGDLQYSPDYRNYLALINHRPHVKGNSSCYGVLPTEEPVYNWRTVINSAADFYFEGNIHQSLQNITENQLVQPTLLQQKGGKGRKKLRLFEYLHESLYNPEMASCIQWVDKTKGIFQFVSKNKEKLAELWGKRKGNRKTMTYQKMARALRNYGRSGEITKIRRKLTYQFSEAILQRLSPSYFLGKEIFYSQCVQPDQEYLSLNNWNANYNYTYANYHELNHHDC", "method_in_brief": "as §1"}, "[5]": {"target": "ELF4 (Homo sapiens, UniProt Q99607 1-663)", "sequence (Q99607 whole entry)": "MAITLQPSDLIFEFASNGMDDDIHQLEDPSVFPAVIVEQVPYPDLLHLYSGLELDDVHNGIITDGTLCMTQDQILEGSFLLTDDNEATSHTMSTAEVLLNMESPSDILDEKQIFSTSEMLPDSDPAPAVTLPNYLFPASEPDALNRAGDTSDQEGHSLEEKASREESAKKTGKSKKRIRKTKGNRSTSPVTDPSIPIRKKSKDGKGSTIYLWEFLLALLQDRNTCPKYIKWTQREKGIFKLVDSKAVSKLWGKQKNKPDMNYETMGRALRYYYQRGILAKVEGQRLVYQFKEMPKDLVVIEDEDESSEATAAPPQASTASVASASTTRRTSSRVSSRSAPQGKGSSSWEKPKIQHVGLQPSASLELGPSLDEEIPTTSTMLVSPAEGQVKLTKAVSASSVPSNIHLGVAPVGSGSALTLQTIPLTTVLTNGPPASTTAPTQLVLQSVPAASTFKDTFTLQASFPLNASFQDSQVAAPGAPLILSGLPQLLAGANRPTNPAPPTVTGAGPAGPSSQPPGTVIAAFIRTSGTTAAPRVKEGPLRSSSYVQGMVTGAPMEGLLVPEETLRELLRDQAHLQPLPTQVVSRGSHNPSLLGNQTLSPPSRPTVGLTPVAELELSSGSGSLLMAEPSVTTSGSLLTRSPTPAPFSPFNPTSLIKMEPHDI", "method_in_brief": "as §1"}, "[6]": {"target": "T5, ETV2 (Homo sapiens, UniProt O00321 1-342)", "T5 sequence": "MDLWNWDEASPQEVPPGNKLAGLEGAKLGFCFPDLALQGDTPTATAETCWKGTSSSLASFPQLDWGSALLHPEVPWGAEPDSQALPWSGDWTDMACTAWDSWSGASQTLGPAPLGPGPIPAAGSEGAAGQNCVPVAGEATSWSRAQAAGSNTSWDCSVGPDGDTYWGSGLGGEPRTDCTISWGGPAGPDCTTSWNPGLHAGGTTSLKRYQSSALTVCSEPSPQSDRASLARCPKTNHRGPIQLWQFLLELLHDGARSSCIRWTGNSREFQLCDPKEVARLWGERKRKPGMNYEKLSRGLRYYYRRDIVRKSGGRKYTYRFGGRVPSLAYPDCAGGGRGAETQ", "method_in_brief": "as §1"}, "[7]": {"target": "T6, ELF3 (Homo sapiens, UniProt P78545 1-371)", "T6 sequence": "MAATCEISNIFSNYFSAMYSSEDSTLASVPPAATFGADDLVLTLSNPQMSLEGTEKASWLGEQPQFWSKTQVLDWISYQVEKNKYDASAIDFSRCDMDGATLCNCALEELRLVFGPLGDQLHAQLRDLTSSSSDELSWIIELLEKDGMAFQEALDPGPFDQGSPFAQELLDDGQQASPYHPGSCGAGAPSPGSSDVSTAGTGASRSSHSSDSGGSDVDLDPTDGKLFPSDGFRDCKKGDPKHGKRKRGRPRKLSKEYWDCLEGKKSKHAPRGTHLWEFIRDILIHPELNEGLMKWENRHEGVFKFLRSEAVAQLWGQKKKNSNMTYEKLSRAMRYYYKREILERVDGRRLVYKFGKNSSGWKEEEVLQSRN", "method_in_brief": "as §1"}, "[8]": {"target": "ETV1 (Homo sapiens, UniProt P50549 1-477)", "sequence (P50549 whole entry)": "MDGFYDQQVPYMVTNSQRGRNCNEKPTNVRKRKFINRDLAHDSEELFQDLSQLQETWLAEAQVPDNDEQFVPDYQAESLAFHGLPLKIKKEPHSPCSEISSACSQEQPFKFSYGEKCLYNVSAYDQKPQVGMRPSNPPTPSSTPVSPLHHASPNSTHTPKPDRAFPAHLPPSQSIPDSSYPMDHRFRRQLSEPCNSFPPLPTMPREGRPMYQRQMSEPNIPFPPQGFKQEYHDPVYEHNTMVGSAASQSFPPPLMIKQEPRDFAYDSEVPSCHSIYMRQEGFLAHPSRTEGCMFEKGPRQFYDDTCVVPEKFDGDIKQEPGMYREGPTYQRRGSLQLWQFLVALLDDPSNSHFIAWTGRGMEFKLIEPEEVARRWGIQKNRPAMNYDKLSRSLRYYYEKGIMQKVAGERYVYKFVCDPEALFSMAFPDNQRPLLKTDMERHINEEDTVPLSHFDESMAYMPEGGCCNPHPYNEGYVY", "method_in_brief": "as §1"}, "[9]": {"target": "T7, ERF (Homo sapiens, UniProt P50548 1-548)", "T7 sequence": "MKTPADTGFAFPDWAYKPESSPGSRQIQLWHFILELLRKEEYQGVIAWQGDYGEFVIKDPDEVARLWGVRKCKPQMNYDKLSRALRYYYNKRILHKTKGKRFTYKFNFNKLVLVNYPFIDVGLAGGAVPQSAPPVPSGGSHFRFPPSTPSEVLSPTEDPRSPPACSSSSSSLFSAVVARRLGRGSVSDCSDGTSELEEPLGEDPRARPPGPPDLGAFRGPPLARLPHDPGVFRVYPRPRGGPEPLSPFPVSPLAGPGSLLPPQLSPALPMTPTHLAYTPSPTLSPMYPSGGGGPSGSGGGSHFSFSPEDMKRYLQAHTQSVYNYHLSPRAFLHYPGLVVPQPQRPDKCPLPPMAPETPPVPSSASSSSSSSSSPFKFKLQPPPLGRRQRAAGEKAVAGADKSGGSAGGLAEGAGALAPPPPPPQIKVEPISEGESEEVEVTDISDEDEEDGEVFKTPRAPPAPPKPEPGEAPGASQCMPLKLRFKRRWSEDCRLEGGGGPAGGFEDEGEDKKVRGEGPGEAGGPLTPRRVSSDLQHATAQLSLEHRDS", "method_in_brief": "as §1"}, "[10]": {"target": "T8, ETV7 (Homo sapiens, UniProt Q9Y603 1-341)", "T8 sequence": "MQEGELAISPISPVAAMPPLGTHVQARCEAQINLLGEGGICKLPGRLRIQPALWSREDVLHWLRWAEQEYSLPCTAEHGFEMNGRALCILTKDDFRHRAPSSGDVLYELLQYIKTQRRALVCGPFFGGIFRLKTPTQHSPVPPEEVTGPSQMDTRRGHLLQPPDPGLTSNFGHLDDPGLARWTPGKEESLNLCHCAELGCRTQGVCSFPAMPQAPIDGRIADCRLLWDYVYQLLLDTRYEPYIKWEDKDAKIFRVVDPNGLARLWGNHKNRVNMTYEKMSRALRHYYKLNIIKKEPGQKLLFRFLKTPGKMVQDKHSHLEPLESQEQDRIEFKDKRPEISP", "method_in_brief": "as §1"}}}
{"sequence": "AGATCT", "values": [{"measurement": "binding signal", "setting": "[1]", "value": "1.06 fold enrichment (6-mer frequency, TF over GST control)"}, {"measurement": "binding signal", "setting": "[2]", "value": "1.04 fold enrichment (6-mer frequency, TF over GST control)"}, {"measurement": "binding signal", "setting": "[3]", "value": "1.07 fold enrichment (6-mer frequency, TF over GST control)"}, {"measurement": "binding signal", "setting": "[4]", "value": "1.07 fold enrichment (6-mer frequency, TF over GST control)"}, {"measurement": "binding signal", "setting": "[5]", "value": "1.01 fold enrichment (6-mer frequency, TF over GST control)"}, {"measurement": "binding signal", "setting": "[6]", "value": "1.11 fold enrichment (6-mer frequency, TF over GST control)"}, {"measurement": "binding signal", "setting": "[7]", "value": "1.09 fold enrichment (6-mer frequency, TF over GST control)"}, {"measurement": "binding signal", "setting": "[8]", "value": "1.1 fold enrichment (6-mer frequency, TF over GST control)"}, {"measurement": "binding signal", "setting": "[9]", "value": "1.05 fold enrichment (6-mer frequency, TF over GST control)"}, {"measurement": "binding signal", "setting": "[10]", "value": "1.05 fold enrichment (6-mer frequency, TF over GST control)"}]}
